Inconclusive results are not listed. Active and inactive are the calls of the source. Calls follow the shape of the dose curve; as a rule, active = well fitted curve in the direction sought with a large enough effect; inconclusive = small, poorly fitted or top-dose-only effect, or another doubt; inactive = no such curve, though single readings can be large; an effect the other way counts as inactive or inconclusive.
What was measured:
[1] = Cell Viability - LYMP2-004 (AID 966); also: nearly all actives have a fitted effect of over 65% in size
In short: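 Human lymphoblastoid cells (2500/well) in complete medium were treated with compounds for 24 hr at 37 C, then intracellular ATP was measured by CellTiter-Glo luminescence. AC50 values came from Hill-equation fits of concentration-response data.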

[2] = Cell Viability - LYMP2-009 (AID 968); also: series mostly up to about 92 µM; nearly all actives have a fitted effect of over 55% in size
[3] = Cell Viability - LYMP2-011 (AID 969); also: nearly all actives have a fitted effect of over 60% in size
In short: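 Human lymphoblastoid cells (2500/well) were plated in complete medium, preincubated 5 hr at 37 C, then exposed to compounds for 24 hr at 37 C. Intracellular ATP was read by CellTiter-Glo luminescence, and AC50 came from Hill-equation concentration-response fits.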

[4] = Cell Viability - LYMP2-013 (AID 970); also: series mostly up to about 92 µM; nearly all actives have a fitted effect of over 55% in size
In short: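 Human lymphoblastoid cells, 2500/well, were preincubated 5 hr at 37 C, then treated with compounds for 24 hr at 37 C in complete medium. Intracellular ATP was read by CellTiter-Glo luminescence; AC50 from Hill-equation fits of concentration-response data.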

[5] = Cell Viability - LYMP2-017 (AID 972); also: series mostly up to about 92 µM; nearly all actives have a fitted effect of over 55% in size
In short: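 Human lymphoblastoid cells (2500/well) were seeded in complete medium, held 5 hr at 37 C, then exposed to compounds for 24 hr at 37 C. Intracellular ATP was read by CellTiter-Glo luminescence after 30 min at room temperature, with AC50 values from Hill-equation fits.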

[6] = Cell Viability - LYMP2-019 (AID 973); also: nearly all actives have a fitted effect of over 55% in size
In short: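 Human lymphoblastoid cells were seeded at 2500 cells/well, preincubated 5 hr at 37 C, then exposed to compounds for 24 hr at 37 C in complete medium. Intracellular ATP was measured by CellTiter-Glo luminescence; AC50 from Hill fits.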

[7] = Cell Viability - LYMP2-021 (AID 974)
In short: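 Human lymphoblastoid cells (2500/well) were preincubated 5 hr at 37 C, then exposed to compounds for 24 hr at 37 C in complete medium. Intracellular ATP was read by CellTiter-Glo luminescence; AC50 came from Hill-equation fits of concentration-response data.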

[8] = Cell Viability - LYMP2-023 (AID 975)
In short: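 Human lymphoblastoid cells (2500/well) were preincubated 5 hr at 37 C, then exposed to compounds for 24 hr at 37 C in complete medium. Cellular ATP was read by CellTiter-Glo luminescence, and AC50 came from Hill-equation fits.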

[9] = Cell Viability - LYMP2-025 (AID 976); also: series mostly up to about 92 µM
In short: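 Human lymphoblastoid LYMP2-025 cells (2500/well) were pre-incubated 5 hr at 37 C, then treated with compounds for 24 hr at 37 C in complete medium. Viability was read as intracellular ATP by CellTiter-Glo luminescence; AC50 from Hill fits.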

[10] = Cell Viability - LYMP2-005 (AID 967); also: series mostly up to about 92 µM
In short: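 CellTiter-Glo luminescence (cellular ATP) read-out; LYMP2-005 lymphoblastoid cells, 2500/well, 5 h pre-incubation, then 24 h compound exposure at 37 C in complete medium. Tetraoctylammonium bromide positive control; AC50 by standard Hill fit.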

Measured: outcome

OC[C@H]1O[C@@H]2O[C@H]3[C@H](O)[C@@H](O)[C@@H](O[C@H]4[C@H](O)[C@@H](O)[C@@H](O[C@H]5[C@H](O)[C@@H](O)[C@@H](O[C@H]6[C@H](O)[C@@H](O)[C@@H](O[C@H]7[C@H](O)[C@@H](O)[C@@H](O[C@H]8[C@H](O)[C@@H](O)[C@@H](O[C@H]1[C@H](O)[C@H]2O)O[C@@H]8CO)O[C@@H]7CO)O[C@@H]6CO)O[C@@H]5CO)O[C@@H]4CO)O[C@@H]3CO
inactive: [1] | [2] | [3] | [4] | [5] | [6] | [7] | [8] | [9]

COc1ccc(C(=O)c2ccccc2)c(O)c1
inactive: [1] | [10] | [2] | [3] | [4] | [5] | [6] | [7] | [8] | [9]

C=C[C@H]1CN2CC[C@H]1C[C@@H]2[C@@H](O)c1ccnc2ccc(OC)cc12
inactive: [1] | [10] | [2] | [3] | [4] | [5] | [6] | [7] | [8] | [9]

COc1ccc(C(Cl)=C(c2ccc(OC)cc2)c2ccc(OC)cc2)cc1
inactive: [1] | [2] | [3] | [4] | [5] | [6] | [7] | [8] | [9]

CCCCC(CC)COC(=O)c1ccc(N(C)C)cc1 (configuration not stated)
inactive: [1] | [10] | [2] | [3] | [4] | [5] | [6] | [7] | [8] | [9]

CCOc1ccccc1C(N)=O
inactive: [1] | [10] | [2] | [3] | [4] | [5] | [6] | [7] | [8] | [9]

NC(=O)c1ccccc1O
inactive: [1] | [10] | [2] | [3] | [4] | [5] | [6] | [7] | [8] | [9]

CCCN(CCC)S(=O)(=O)c1ccc(C(=O)O)cc1
inactive: [1] | [10] | [2] | [3] | [4] | [5] | [6] | [7] | [8] | [9]

NCCNc1cccc2ccccc12
inactive: [1] | [2] | [3] | [4] | [5] | [6] | [7] | [8] | [9]

COc1cc([C@H]2Oc3cc([C@H]4Oc5cc(O)cc(O)c5C(=O)[C@@H]4O)ccc3O[C@@H]2CO)ccc1O
inactive: [1] | [10] | [2] | [3] | [4] | [5] | [6] | [7] | [8] | [9]

CCOc1ccc(NC(C)=O)cc1
inactive: [1] | [10] | [2] | [3] | [4] | [5] | [6] | [7] | [8] | [9]

C/C=C/c1ccc(O)c(OC)c1
inactive: [1] | [10] | [2] | [3] | [4] | [5] | [6] | [7] | [8] | [9]

O=C(O)c1ccc(S(=O)(=O)N(Cl)Cl)cc1
inactive: [1] | [10] | [2] | [3] | [4] | [5] | [6] | [7] | [8] | [9]
